Records with an inconclusive call do not appear. Calls of active or inactive are those of the source. The calls were made as follows, unless noted: active = hit-call score of the fitted dose curve at least 0.9, where 1 is the maximum; inconclusive = response in the unintended direction; inactive = score below 0.9.
Tests used:
[1] = TOX21_p53_BLA_p2_viability: Viability Assessment in the Tox21 HCT-116 p53 Agonism Beta-lactamase Assay, Phase 2 (AID 2283591);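 also: compound exposure lasted 16 h at 37 °C; actives lower the ATP signal meaning cytotoxicity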
In short: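 HCT116 p53-bla cells, 4000/well, dosed after 5 h plating (217-fold dilution of DMSO stocks) and incubated 16 h at 37C. Viability taken as cellular ATP by CellTiter-Glo luminescence after 30 min RT; signal loss marks cytotoxicity.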

[2] = TOX21_p53_BLA_p3_viability: Viability Assessment in the Tox21 HCT-116 p53 Agonism Beta-lactamase Assay, Phase 3 (AID 2283593)
In short: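 HCT116 cells, 4000/well, dosed 5 h after plating by pin transfer (217-fold dilution from DMSO stock) and incubated 16 h at 37C, 5% CO2. Viability read as ATP luminescence with CellTiter-Glo after 30 min at room temperature.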

[3] = molecular target: Cellular tumor antigen p53 (Homo sapiens) (UniProt P04637); assay: TOX21_p53_BLA_p5_ratio: Tox21 HCT-116 p53 Agonism Beta-lactamase Assay, Ratio, Phase 5 (AID 2283599)
In short: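 HCT-116 p53-bla cells (4000/well) plated 5 h, dosed with compound (217-fold DMSO dilution) for 16 h at 37 C; CCF4-AM substrate 2 h at room temperature. Activity is the 460/530 nm emission ratio (405 nm excitation), fitted in gain-of-signal direction versus DMSO.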

[4] = TOX21_p53_BLA_p5_viability: Viability Assessment in the Tox21 HCT-116 p53 Agonism Beta-lactamase Assay, Phase 5 (AID 2283600)
In short: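 4000 cells/well; 5 h pre-incubation; DMSO compounds pin-transferred, 217-fold dilution; 16 h, 37C/5% CO2; CCF4-AM 2 h RT; CellTiter-Glo 30 min RT; luminescence.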

[5] = molecular target: Cellular tumor antigen p53 (Homo sapiens) (UniProt P04637); assay: TOX21_p53_BLA_p4_ratio: Tox21 HCT-116 p53 Agonism Beta-lactamase Assay, Ratio, Phase 4 (AID 2283601)
In short: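 HCT-116 p53 beta-lactamase reporter cells (4000/well) preincubated 5 h, then compound (217-fold dilution of DMSO stock) for 16 h at 37C. CCF4-AM substrate added 2 h at room temperature; 460/530 nm emission ratio fitted upward versus DMSO.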

[6] = TOX21_p53_BLA_p4_viability: Viability Assessment in the Tox21 HCT-116 p53 Agonism Beta-lactamase Assay, Phase 4 (AID 2283597);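 also: hits lower the luminescence signal meaning cytotoxicity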
In short: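 Cells plated, 5 h pre-incubation; DMSO compounds pinned (217-fold dilution); 16 h, 37C/5% CO2; CCF4-AM 2 h RT; CellTiter-Glo 30 min RT; luminescence read.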

PGR (gene 5241) [7] = molecular target: PGR (gene 5241) (UniProt P06401); assay: TOX21_PR_BLA_Followup_Agonist_ratio: Tox21 HEK293 Progesterone Receptor (PR) Agonism Beta-lactamase Follow-Up Assay, Ratio (AID 2283933)
In short: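 PR-UAS-bla HEK293T cells in medium with 2% charcoal-stripped FBS were dosed after 6 h plating and incubated 16 h at 37C. LiveBLAzer FRET substrate was added for 2 h at room temperature. Cleaved/uncleaved substrate ratio fitted against DMSO; CellTiter-Glo viability run in the same wells.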

PGR (gene 5241) [8] = molecular target: PGR (gene 5241) (UniProt P06401); assay: TOX21_PR_BLA_Followup_Antagonist_ratio: Tox21 HEK293 Progesterone Receptor (PR) Antagonism Beta-lactamase Follow-Up Assay, Ratio (AID 2283934)
In short: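 PR-UAS-bla HEK293T cells, 3,000/well in 2% charcoal-stripped FBS, given compound plus 1nM R5020 agonist for 16 hr at 37C. Beta-lactamase FRET substrate 2 hours, ratio cleaved/uncleaved fluorescence; viability by CellTiter-Glo in same wells.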

[9] = TOX21_PR_BLA_Followup_Agonist_viability: Viability Assessment in the Tox21 HEK293 Progesterone Receptor (PR) Agonism Beta-lactamase Follow-Up Assay (AID 2283935);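 also: signal loss means lower viability so actives are cytotoxic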
In short: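 PR-UAS-bla HEK293T cells in 2% charcoal-stripped FBS medium, plated 6 hr before compound addition, exposed 16 hr at 37C. Viability read by CellTiter-Glo ATP luminescence after 30 min at room temperature, in the same wells as the beta-lactamase readout.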

[10] = TOX21_PR_BLA_Followup_Antagonist_viability: Viability Assessment in the Tox21 HEK293 Progesterone Receptor (PR) Antagonism Beta-lactamase Follow-Up Assay (AID 2283936);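 also: hits lower the luminescence signal meaning cytotoxicity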
In short: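 PR-UAS-bla HEK293T cells (3,000/well, 2% charcoal-stripped FBS) given compound plus R5020 agonist, 16 h at 37C. CellTiter-Glo added after bla read, 30 min at room temperature; luminescence loss indicates cytotoxicity.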

PGR (gene 5241) [11] = molecular target: PGR (gene 5241) (UniProt P06401); assay: TOX21_PR_LUC_Followup_Agonist: Tox21 HEK293 Progesterone Receptor (PR) Agonism Luciferase Follow-Up Assay (AID 2283937; active = hit-call score of the fitted dose curve at least 0.9, where 1 is the maximum; inactive = score below 0.9)
In short: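 HEK293-PR-A-luc cells, conditioned 5 days in 10% charcoal-stripped FBS medium, seeded 3,000/well for 5 h, then compound-treated 16 h at 37C. ONE-Glo luminescence read after 30 min at room temperature; gain of signal versus DMSO.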

PGR (gene 5241) [12] = molecular target: PGR (gene 5241) (UniProt P06401); assay: TOX21_PR_LUC_Followup_Antagonist: Tox21 HEK293 Progesterone Receptor (PR) Antagonism Luciferase Follow-Up Assay (AID 2283938);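 also: curve fitted upward as signal gain over DMSO baseline despite antagonist label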
In short: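 Cells are grown 5 days in charcoal-stripped-FBS assay medium, plated, left 5 h, then dosed with compound and incubated 16 h. ONE-Glo reagent is added and luminescence read after 30 min.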

[13] = TOX21_PR_LUC_Followup_Agonist_viability: Viability Assessment in the Tox21 HEK293 Progesterone Receptor (PR) Agonism Luciferase Follow-Up Assay (AID 2283941);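 also: loss of signal means cytotoxicity so actives lower viability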
In short: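 HEK293-PR-A-luc cells, kept in 10% charcoal-stripped FBS medium, were treated with compounds for 16 h at 37C. Viability read as cellular ATP by luciferase-coupled luminescence; loss of signal indicates cytotoxicity.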

[14] = CCTE_Harrill_HTTr_Viability_MCF7: CCTE's 6-hour Cell Viability Assessment for the High-Throughput Transcriptomics (HTTr) Platform, in MCF-7 cells cultured in DMEM + 10% fetal bovine serum, Harrill Lab (AID 2284010; active = hit-call score of the fitted dose curve at least 0.9, where 1 is the maximum; inactive = score below 0.9)
In short: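 MCF-7 cells in DMEM + 10% FBS, 384-well, exposed 6 h to an eight-point dilution series. Membrane integrity scored by high-content imaging of propidium iodide exclusion; bidirectional fit versus DMSO.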

[15] = CCTE_Harrill_HTTr_Apoptosis_MCF7: CCTE's 6-hour Apoptosis Assessment for the High-Throughput Transcriptomics (HTTr) Platform, in MCF-7 cells cultured in DMEM + 10% fetal bovine serum, Harrill Lab (AID 2284011; active = hit-call score of the fitted dose curve at least 0.9, where 1 is the maximum; inactive = score below 0.9)
In short: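 MCF-7 (DMEM + 10% FBS), 384-well; 8-pt dilution series, 6 h chemical exposure; caspase-3/7 activation via CellEvent Caspase 3/7 Green, HCI; bidirectional fit vs DMSO.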

[16] = CCTE_Harrill_HTTr_CellCount_MCF7: CCTE's Cell Proliferation Assessment for the High-Throughput Transcriptomics (HTTr) Platform, Harrill Lab (AID 2284012);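 also: cells exposed to compound for six hours; intended direction is loss of nuclei count meaning fewer cells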
In short: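 MCF7 cells exposed 6 hours to an eight-point dilution series; Hoechst-stained nuclei counted by high-content imaging. Bidirectional curve fitting against DMSO baseline.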

[17] = TOX21_PR_LUC_Followup_Antagonist_viability: Viability Assessment in the Tox21 HEK293 Progesterone Receptor (PR) Antagonism Luciferase Follow-Up Assay (AID 2283940)
In short: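 HEK293-PR-A-luc cells kept in charcoal-stripped FBS medium were plated 5 h before compound addition, then exposed 16 h at 37C; viability read as cellular ATP by luciferase luminescence, loss of signal indicating cytotoxicity.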

Chain of PGR (gene 5241) (P06401 whole entry, looked up): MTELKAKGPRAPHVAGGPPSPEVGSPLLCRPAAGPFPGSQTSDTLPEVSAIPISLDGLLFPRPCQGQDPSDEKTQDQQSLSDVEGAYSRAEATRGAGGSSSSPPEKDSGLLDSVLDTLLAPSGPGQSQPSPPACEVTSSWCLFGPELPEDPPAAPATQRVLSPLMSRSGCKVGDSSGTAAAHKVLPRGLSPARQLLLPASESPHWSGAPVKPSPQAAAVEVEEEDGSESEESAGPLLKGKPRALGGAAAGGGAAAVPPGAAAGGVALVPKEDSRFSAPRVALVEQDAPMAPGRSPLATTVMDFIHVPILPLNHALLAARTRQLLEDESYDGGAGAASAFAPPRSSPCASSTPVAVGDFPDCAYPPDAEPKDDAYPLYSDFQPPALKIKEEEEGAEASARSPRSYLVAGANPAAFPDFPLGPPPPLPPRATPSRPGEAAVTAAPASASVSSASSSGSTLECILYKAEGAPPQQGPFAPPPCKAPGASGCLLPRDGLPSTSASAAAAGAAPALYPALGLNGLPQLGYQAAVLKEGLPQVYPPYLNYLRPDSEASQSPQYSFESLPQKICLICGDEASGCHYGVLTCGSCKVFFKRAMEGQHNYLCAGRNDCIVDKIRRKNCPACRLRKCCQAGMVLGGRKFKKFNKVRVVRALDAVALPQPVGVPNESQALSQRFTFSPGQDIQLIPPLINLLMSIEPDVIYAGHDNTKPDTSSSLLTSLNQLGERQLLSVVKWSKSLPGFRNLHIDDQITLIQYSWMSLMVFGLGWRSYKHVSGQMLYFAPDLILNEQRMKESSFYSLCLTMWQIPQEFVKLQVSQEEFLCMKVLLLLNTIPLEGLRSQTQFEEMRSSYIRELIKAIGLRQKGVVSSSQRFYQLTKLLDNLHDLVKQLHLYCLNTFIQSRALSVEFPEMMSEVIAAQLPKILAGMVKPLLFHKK
Chain of Cellular tumor antigen p53 (Homo sapiens) (P04637 whole entry, looked up): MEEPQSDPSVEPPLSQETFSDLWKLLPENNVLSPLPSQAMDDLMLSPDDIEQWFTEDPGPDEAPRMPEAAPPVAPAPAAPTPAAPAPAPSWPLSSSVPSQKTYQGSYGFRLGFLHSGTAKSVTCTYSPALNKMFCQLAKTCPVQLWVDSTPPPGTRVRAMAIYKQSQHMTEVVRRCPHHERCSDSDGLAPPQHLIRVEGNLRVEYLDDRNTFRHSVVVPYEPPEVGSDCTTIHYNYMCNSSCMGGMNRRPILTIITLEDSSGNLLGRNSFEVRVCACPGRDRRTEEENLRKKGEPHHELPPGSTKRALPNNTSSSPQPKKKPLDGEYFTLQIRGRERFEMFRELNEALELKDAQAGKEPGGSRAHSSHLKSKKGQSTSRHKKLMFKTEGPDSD

In the case of `CC(=O)c1ccc(OCC(=O)N2CCCCC2)cc1`, the outcome [1] is reported as “inactive”, the outcome [2] is reported as “inactive” and the outcome [3] is reported as “inactive”. The outcome [4] was “inactive” and the outcome [5] was “inactive”.
With `CC1(C)[C@H]2CC[C@](C)(C2)[C@H]1O` the outcome [1] was “inactive”, the outcome [2] was “inactive” and the outcome [6] was “inactive”. For the same molecule, the outcome [5] was “inactive”.
With `CCOC(=O)C1=C[C@@H](OC(CC)CC)[C@H](NC(C)=O)[C@@H](N)C1` the outcome [1] was “inactive”, the outcome [2] was “inactive” and the outcome [3] was “inactive”. For the same molecule, the outcome [5] was “inactive”.
For `CC(C)(CC(=O)O)C(=O)O`, the outcome [1] was “inactive”, the outcome [2] was “inactive” and the outcome [3] was “inactive”. The outcome [4] was “inactive”.
In the case of `CCOCCOCCOC(C)=O`, the outcome [1] is reported as “inactive”, the outcome [2] is reported as “inactive” and the outcome [3] is reported as “inactive”. The outcome [4] was “inactive” and the outcome [5] was “inactive”.
With `Cc1cc(C)c(C=C2C(=O)Nc3ccccc32)[nH]1` the outcome [1] was “inactive”, the outcome [2] was “inactive” and the outcome [6] was “inactive”. For the same molecule, the outcome [4] was “inactive”, the outcome (PGR (gene 5241) [7]) was “inactive” and the outcome (PGR (gene 5241) [8]) was “inactive”. For the same molecule, the outcome [9] was “inactive”, the outcome [10] was “inactive” and the outcome (PGR (gene 5241) [11]) was “inactive”. The outcome (PGR (gene 5241) [12]) was “inactive”, the outcome [13] was “inactive” and the outcome [14] was “inactive”. For the same molecule, the AC50 [15] was 15.2 µM (active) and the outcome [16] was “inactive”.
For `Cc1ccc(/C(=C\CN2CCCC2)c2cccc(/C=C/C(=O)O)n2)cc1`, the outcome [1] was “inactive”, the outcome [2] was “inactive” and the outcome [6] was “inactive”. For the same molecule, the outcome [5] was “inactive”.
In the case of `O=C1OCCO1`, the outcome [1] is reported as “inactive”, the outcome [2] is reported as “inactive” and the outcome [3] is reported as “inactive”. For the same molecule, the outcome [4] was “inactive”.
In the case of `C[C@@H]1C[C@H]2[C@@H]3C[C@H](F)C4=CC(=O)C(Cl)=C[C@]4(C)[C@@]3(F)[C@@H](O)C[C@]2(C)[C@@]1(O)C(=O)CO`, the outcome [1] is reported as “inactive”, the outcome [2] is reported as “inactive” and the outcome [3] is reported as “inactive”. The outcome [4] was “inactive”, the outcome (PGR (gene 5241) [8]) was “inactive” and the outcome [10] was “inactive”. For the same molecule, the outcome (PGR (gene 5241) [12]) was “inactive”, the outcome [17] was “inactive” and the outcome [13] was “inactive”.
With `CC(=O)Oc1cc2c(s1)CCN(C(C(=O)C1CC1)c1ccccc1F)C2` (stereo not given) the outcome [1] was “inactive”, the outcome [2] was “inactive” and the outcome [4] was “inactive”.
With `O=C(O)C(=O)Cc1ccccc1` the outcome [1] was “inactive”, the outcome [2] was “inactive” and the outcome [3] was “inactive”. The outcome [5] was “inactive”.
